# Values without a mark were called inactive.
# System: Caenorhabditis elegans L1 (N2)
# Test: survival and reproduction score of C. elegans L1 (0: 0-10 living worms, 1: 11-20, 2: 21-50, 3: >50, 4: overgrown) (score 0-4); higher = more worms, less nematicidal, active = 1 or less; extreme values may be limits of the assay
# Details: 60 µM; 6 days; temperature: 20 °C
# Summary of the method: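 Synchronized C. elegans N2 L1s (about 20 per well) were grown in 96-well plates in liquid NGM with E. coli HB101 and compound at 60 µM final (0.6% v/v DMSO), shaken sealed at 200 rpm and 20 °C for 6 days. The ordinal score for survival and reproduction counted living worms per well under a dissection microscope. The scale ran 0 (0–10 worms) to 4 (overgrown, starved), averaged over two biological replicates.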
row,SMILES,survival and reproduction score
1,Clc1cccc(OCc2nc(-c3cccs3)no2)c1,0 (active)
2,COc1ccc(-c2noc(COc3ccc(F)cc3)n2)cc1,4
3,CC(Oc1ccc(Br)cc1)c1nc(-c2ccncc2)no1 (centres undefined),0 (active)
4,COc1ccc(-c2noc(COc3ccc(Cl)cc3Cl)n2)cc1,4
5,Fc1ccc(-c2noc(COc3cccc(Cl)c3)n2)cc1,4
6,Cc1ccccc1OCc1nc(-c2cccc(NC(=O)c3ccco3)c2)no1,4
7,COc1ccc(-c2noc(-c3cccc(F)c3)n2)cc1,4
8,COc1ccc(-c2noc(-c3ccc(Cl)cc3Cl)n2)cc1,4
9,Fc1ccc(-c2nc(-c3ccc4c(c3)OCO4)no2)cc1,4
10,CCOc1ccc(NC(=O)CSc2nnc(-c3ccncc3)o2)cc1,4
11,CCOC(=O)c1c(NC(=O)CSc2nnc(-c3ccccc3OCC)o2)sc(C(C)=O)c1C,4
12,CC(C)Oc1ccc(-c2nc(-c3ccccn3)no2)cc1,0 (active)
13,Cc1ccc(-c2nnc(SCC(=O)Nc3c(C)cc(C)cc3C)o2)cc1,4
14,Cc1ccc(-c2nnc(SCc3ccccc3F)o2)cc1,4
15,CCOc1cc(-c2nc(-c3ccccc3C)no2)cc(OCC)c1OCC,4
16,CCOc1cc(-c2noc(-c3ccncc3)n2)ccc1OC,4
17,Cc1ccccc1OCc1nc(-c2ccc(Cl)cc2)no1,4
18,Cc1cnnn1-c1ccc(-c2nc(-c3ccc(Cl)cc3)no2)cc1,4
19,COc1ccc(Cl)cc1NC(=O)CSc1nnc(-c2ccco2)o1,4
20,Cc1ccc(-c2nnc(SCc3ccccc3Cl)o2)cc1,4

row,SMILES,survival and reproduction score
1,Brc1ccc(-c2nnc(SCc3ccccc3)o2)cc1,4
2,COc1ccccc1-c1nnc(SCc2ccc(F)cc2)o1,4
3,O=C(Nc1ccccc1-c1nc(-c2cccnc2)no1)c1cccc(Cl)c1,4
4,COc1ccc(-c2noc(CSc3ccc(C)cc3)n2)cc1,4
5,N#Cc1ccc(CSc2nnc(-c3ccncc3)o2)cc1,4
6,Cc1ccc(OCc2nc(-c3ccc(Cl)cc3)no2)c(C)c1,4
7,CCCc1nnc(CSc2nnc(-c3ccc(Cl)cc3)o2)o1,1 (active)
8,Cc1cccc(-c2nnc(SCC(=O)Nc3ccccc3C(C)C)o2)c1,4
9,COc1ccc(-c2nnc(SCC(=O)N(C)c3ccccc3)o2)cc1,4
10,CCOc1ccc(-c2nc(-c3ccccc3)no2)cc1,4
11,Brc1ccc(OCc2nc(-c3ccncc3)no2)cc1,4
12,Cc1ccccc1-c1nnc(SCc2ccccc2)o1,3
13,COc1cccc(NC(=O)c2ccccc2-c2nc(-c3ccccc3Cl)no2)c1,4
14,COc1cccc(-c2noc(COc3ccc(C(C)C)cc3)n2)c1,4
15,Clc1ccc(-c2nnc(SCc3ccccc3)o2)cc1,4
16,CCOc1nc(-c2ccccc2)ccc1-c1noc(-c2cccc(OC)c2)n1,4
17,CCn1cc(C(=O)CSc2nnc(-c3ccccc3)o2)c2ccccc21,4
18,Ic1ccc(OCc2nc(-c3ccncc3)no2)cc1,4
19,O=C(CSc1nnc(-c2cccc(F)c2)o1)Nc1ccccc1C(=O)c1ccccc1,4
